“And” between values parts separate entries of the source, which are not always exact repeats. Equal entries are not always repeated. Records with an inconclusive call do not appear. Some structures have more than one record in an assay (separate samples or runs), and their calls can disagree. The source made the active and inactive calls. Unless noted, calls follow the shape of the dose curve; as a rule, active = well fitted curve in the direction sought with a large enough effect; inconclusive = small, poorly fitted or top-dose-only effect, or another doubt; inactive = no such curve, though single readings can be large; an effect the other way counts as inactive or inconclusive.
Legend:
[1] = AP1 Signaling Pathway (AID 357; active = well fitted curve in either direction with a large enough effect, not every such curve was filed as active;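 also: ME-180 reporter cells stimulated with EGF at its EC50 level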)
Summary of the method: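 AP-1-bla ME-180 cells, Opti-MEM + 0.5% dialyzed FBS, plated overnight 37 °C. Cpd titration + EC50 EGF, 5 h 37 °C. CCF4 2.5 h RT; ex 405, em 460/530 ratio → %activity, AC50.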

[2] = molecular target: Glucocorticoid receptor (Homo sapiens) (UniProt P04150); experiment: GR-GFP Redistribution (AID 450;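 active = compounds whose dose series gives a full or clear partial fitted curve of increased nuclear translocation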; also: potency is read from the fitted curve at half-maximal effect); details: U2OS GR-GFP nuclear translocation, laser cytometry, 2 h
[3] = molecular target: Cytochrome P450 1A2 (Homo sapiens) (UniProt P05177); experiment: p450-cyp1a2 (AID 410; calls by dose curve)
Summary of the method: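 20nM CYP1A2, 100uM Luciferin-ME (=Km), 100mM KPO4; cpd 10 min RT; +NADPH regen, 60 min RT; stop/detect 20 min; luminescence. Normalized to furafylline 57 uM = full inhibition.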

[4] = molecular target: ATP-dependent 6-phosphofructokinase (Trypanosoma brucei brucei) (UniProt O15648); experiment: qHTS Assay to Find Inhibitors of T. brucei phosphofructokinase: hit validation (AID 492961);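 also: luminescence reports ADP formed as PFK phosphorylates fructose-6-phosphate with ATP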
Summary of the method: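 Percent activity derived from corrected luminescence, normalized between 0x and 1x enzyme controls, then fitted to concentration-response curves. Conditions: 1.25 nM PFK, 0.1 mM ATP, 0.5 mM F6P, 45 min RT.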

[5] = system: 7G8; experiment: qHTS profiling for inhibitors of Plasmodium falciparum proliferation (AID 504749); also: nearly all actives have a fitted effect of over 60% in size; also: potency is read from the fitted curve at half-maximal effect; details: P. falciparum in erythrocytes, SYBR Green DNA, 72 h; series mostly up to 12.8 µM
Summary of the method: (§1)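 Fluorescence of SYBR Green-bound parasite DNA, read at 485/535 nm, served as the growth measure. Infected erythrocytes were cultured with compound 72 h; artemisinin (0.29 uM) and DMSO wells defined the normalization range.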

[6] = system: CP260; experiment: as above; details: P. falciparum in erythrocytes, SYBR Green DNA, 72 h; series mostly up to 12.8 µM
Summary of the method: as §1

[7] = system: ICS; experiment: as above; details: P. falciparum in erythrocytes, SYBR Green DNA, 72 h; series mostly up to 12.8 µM
Summary of the method: as §1

[8] = system: W2; experiment: as above; details: P. falciparum in erythrocytes, SYBR Green DNA, 72 h; series mostly up to 12.8 µM
Summary of the method: as §1

[9] = molecular target: Cytochrome P450 2C9 (Homo sapiens) (UniProt P11712); experiment: qHTS Assay for Inhibitors and Substrates of Cytochrome P450 2C9 (AID 883); also: nearly all actives have a fitted effect of over 60% in size; also: potency is read from the fitted curve at half-maximal effect
Summary of the method: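 A luminogenic readout tracked human CYP2C9 (10nM) converting deoxyluciferin (100uM, at KM) in 25mM KPO4 during 60 min at 37C with regenerated NADPH. Values normalized to 57uM sulphaphenazole as complete inhibition.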

[10] = system: CP203; experiment: qHTS profiling for inhibitors of Plasmodium falciparum proliferation (AID 504749); also: nearly all actives have a fitted effect of over 60% in size; also: potency is read from the fitted curve at half-maximal effect; details: P. falciparum in erythrocytes, SYBR Green DNA, 72 h; series mostly up to 12.8 µM
Summary of the method: as §1

[11] = system: CP215; experiment: as above; details: P. falciparum in erythrocytes, SYBR Green DNA, 72 h; series mostly up to 12.8 µM
Summary of the method: as §1

[12] = system: CP266; experiment: as above; details: P. falciparum in erythrocytes, SYBR Green DNA, 72 h; series mostly up to 12.8 µM
Summary of the method: as §1

[13] = system: P94_40; experiment: as above; details: P. falciparum in erythrocytes, SYBR Green DNA, 72 h; series mostly up to 12.8 µM
Summary of the method: as §1

[14] = molecular target: Cytochrome P450 3A4 (Homo sapiens) (UniProt P08684); experiment: qHTS Assay for Inhibitors and Substrates of Cytochrome P450 3A4 (AID 884); also: nearly all actives have a fitted effect of over 50% in size; also: potency is read from the fitted curve at half-maximal effect
Summary of the method: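 Luminescent readout of luciferin produced by CYP3A4 (20 nM) dealkylation of Luciferin-PPXE, 25 uM (its KM). NADPH-driven reaction ran 60 min at RT after 10 min compound preincubation; data scaled to 57 uM ketoconazole as 100% inhibition.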

[15] = molecular target: Cytochrome P450 3A4 (Homo sapiens) (UniProt P08684); experiment: qHTS Assay for Activators of Cytochrome P450 3A4 (AID 885); also: nearly all actives have a fitted effect of over 65% in size
Summary of the method: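 Using 20nM recombinant human CYP3A4 in potassium phosphate (200mM), substrate Luciferin-PPXE at 25uM, luminescent luciferin detection followed a 60-min RT NADPH reaction; data scaled to 57 uM ketoconazole.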

[16] = Confirmation and Secondary Assay for Modulators of Hemoglobin Beta Chain Splicing at IVS2 654 locus (AID 910);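 also: per-well total GFP intensity by laser scanning cytometry after 2-day treatment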
Summary of the method: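 HeLa cells stably carrying EGFP interrupted by mutant beta-globin IVS2-654 intron (CMV-driven) were treated with compound for 2 days at 37C; corrected splicing was scored as total peak GFP intensity per well (488 nm excitation, 500-520 nm emission).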

[17] = Confirmation and Secondary Assay for Modulators of Hemoglobin Beta Chain Splicing at IVS2 705 locus (AID 930);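 also: HeLa cells stably expressing the EGFP-705 splicing reporter; GFP fluorescence per well restored by corrected splicing of the IVS2-705 intron in EGFP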
Summary of the method: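 HeLa EGFP-705 reporter; 500 cells/well, o/n 37C 5% CO2; cpd 2 d; 488 ex/500-520 em laser scan; total peak GFP intensity/well. Ref: 500 nM […] antisense PNA.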

[18] = molecular target: Cytochrome P450 2D6 (Homo sapiens) (UniProt P10635); experiment: qHTS Assay for Inhibitors and Substrates of Cytochrome P450 2D6 (AID 891); also: nearly all actives have a fitted effect of over 60% in size; also: potency is read from the fitted curve at half-maximal effect
Summary of the method: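 Luminescent read-out of luciferin formed by 5 nM human CYP2D6 demethylating 30 uM Luciferin-ME EGE (Km level) over 60 min at room temperature after NADPH regeneration addition. Data normalized to full inhibition by 1.43 uM quinidine.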

[19] = system: ATS95; experiment: qHTS profiling for inhibitors of Plasmodium falciparum proliferation (AID 504749); also: nearly all actives have a fitted effect of over 60% in size; also: potency is read from the fitted curve at half-maximal effect; details: P. falciparum in erythrocytes, SYBR Green DNA, 72 h; series mostly up to 12.8 µM
Summary of the method: as §1

[20] = S16 Schwann cell PMP22 intronic element firefly luciferase assay (AID 624032); also: nearly all actives have a fitted effect of over 30% in size
Summary of the method: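 Rat S16 Schwann cells stably carrying a PMP22 intronic element-driven Fluc reporter were seeded overnight, then exposed to compounds for 24 h at 37 °C. Luminescence was normalized to PTC124 (positive control) and DMSO (0% activity).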

Measured: Potency

Cytochrome P450 3A4 (Homo sapiens), sequence (P08684 whole entry, looked up): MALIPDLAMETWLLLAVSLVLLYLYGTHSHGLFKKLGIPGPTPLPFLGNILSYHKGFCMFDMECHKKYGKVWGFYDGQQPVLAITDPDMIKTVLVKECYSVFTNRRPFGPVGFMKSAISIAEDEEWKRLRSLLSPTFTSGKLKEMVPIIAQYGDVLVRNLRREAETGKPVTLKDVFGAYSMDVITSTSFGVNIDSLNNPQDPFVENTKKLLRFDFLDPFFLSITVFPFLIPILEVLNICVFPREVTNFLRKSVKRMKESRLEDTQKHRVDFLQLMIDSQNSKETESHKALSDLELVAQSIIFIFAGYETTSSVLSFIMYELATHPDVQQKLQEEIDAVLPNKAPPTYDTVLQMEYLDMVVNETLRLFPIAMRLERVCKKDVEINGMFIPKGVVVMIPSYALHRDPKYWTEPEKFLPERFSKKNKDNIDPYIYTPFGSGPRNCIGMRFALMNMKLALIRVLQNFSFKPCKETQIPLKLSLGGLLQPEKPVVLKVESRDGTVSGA
ATP-dependent 6-phosphofructokinase (Trypanosoma brucei brucei), sequence (O15648 whole entry, looked up): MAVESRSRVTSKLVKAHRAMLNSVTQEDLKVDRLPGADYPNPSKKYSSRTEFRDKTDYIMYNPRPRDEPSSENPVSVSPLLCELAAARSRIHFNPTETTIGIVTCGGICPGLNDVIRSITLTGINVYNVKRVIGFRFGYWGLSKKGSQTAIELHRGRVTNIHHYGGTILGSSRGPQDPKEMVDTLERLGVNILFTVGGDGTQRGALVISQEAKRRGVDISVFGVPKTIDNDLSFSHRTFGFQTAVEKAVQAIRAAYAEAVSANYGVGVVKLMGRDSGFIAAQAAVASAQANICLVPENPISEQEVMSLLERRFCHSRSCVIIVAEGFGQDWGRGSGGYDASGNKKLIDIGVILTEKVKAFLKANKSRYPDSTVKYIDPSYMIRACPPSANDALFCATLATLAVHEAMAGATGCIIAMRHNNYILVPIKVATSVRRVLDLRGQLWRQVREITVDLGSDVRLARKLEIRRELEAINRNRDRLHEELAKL
Cytochrome P450 2D6 (Homo sapiens), sequence (P10635 whole entry, looked up): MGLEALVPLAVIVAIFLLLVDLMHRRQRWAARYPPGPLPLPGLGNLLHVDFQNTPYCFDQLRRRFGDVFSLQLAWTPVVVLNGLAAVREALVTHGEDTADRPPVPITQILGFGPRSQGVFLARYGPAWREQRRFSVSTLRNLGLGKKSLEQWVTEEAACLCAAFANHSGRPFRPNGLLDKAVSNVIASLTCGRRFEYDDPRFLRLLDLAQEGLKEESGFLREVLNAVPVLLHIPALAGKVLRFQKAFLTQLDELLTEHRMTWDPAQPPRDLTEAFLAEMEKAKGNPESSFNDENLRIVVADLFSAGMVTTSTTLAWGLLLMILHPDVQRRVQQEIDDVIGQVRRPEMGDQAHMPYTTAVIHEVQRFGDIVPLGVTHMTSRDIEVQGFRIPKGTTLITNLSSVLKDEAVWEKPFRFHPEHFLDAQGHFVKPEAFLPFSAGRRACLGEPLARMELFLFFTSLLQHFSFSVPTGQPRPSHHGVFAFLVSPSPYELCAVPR
Glucocorticoid receptor (Homo sapiens), sequence (P04150 whole entry, looked up): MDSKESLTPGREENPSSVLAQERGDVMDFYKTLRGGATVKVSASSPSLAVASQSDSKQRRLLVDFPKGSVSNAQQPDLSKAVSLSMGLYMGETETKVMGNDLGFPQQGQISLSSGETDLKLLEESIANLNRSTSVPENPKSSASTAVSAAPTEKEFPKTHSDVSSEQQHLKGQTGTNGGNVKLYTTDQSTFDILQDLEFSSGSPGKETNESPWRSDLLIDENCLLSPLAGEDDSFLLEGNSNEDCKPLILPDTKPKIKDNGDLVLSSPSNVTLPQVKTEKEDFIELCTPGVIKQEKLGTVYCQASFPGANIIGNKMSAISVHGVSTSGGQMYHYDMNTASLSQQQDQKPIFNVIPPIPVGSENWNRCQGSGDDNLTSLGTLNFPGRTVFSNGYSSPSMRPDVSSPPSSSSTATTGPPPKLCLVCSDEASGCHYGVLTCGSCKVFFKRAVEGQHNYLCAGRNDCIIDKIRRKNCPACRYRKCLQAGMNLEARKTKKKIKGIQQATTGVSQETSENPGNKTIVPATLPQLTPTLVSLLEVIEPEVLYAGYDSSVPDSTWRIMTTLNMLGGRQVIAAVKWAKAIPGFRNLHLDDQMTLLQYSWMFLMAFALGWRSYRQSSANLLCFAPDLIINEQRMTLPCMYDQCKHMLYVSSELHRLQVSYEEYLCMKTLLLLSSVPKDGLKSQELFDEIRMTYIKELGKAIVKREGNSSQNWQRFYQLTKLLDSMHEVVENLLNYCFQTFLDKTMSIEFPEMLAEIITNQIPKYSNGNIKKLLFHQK
Cytochrome P450 2C9 (Homo sapiens), sequence (P11712 whole entry, looked up): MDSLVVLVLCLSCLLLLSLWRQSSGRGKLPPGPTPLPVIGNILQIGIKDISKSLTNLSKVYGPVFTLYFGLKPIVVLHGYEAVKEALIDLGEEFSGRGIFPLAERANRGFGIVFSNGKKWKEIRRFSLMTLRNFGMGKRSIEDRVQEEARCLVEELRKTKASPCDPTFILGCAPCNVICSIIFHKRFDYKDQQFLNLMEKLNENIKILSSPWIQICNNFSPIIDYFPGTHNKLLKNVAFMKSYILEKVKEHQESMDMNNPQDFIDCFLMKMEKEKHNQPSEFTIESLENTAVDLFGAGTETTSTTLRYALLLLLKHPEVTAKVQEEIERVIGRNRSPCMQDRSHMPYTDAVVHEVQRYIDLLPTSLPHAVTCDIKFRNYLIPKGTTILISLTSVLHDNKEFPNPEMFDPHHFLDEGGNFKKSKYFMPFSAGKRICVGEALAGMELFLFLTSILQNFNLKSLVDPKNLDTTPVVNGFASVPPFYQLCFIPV
Cytochrome P450 1A2 (Homo sapiens), sequence (P05177 whole entry, looked up): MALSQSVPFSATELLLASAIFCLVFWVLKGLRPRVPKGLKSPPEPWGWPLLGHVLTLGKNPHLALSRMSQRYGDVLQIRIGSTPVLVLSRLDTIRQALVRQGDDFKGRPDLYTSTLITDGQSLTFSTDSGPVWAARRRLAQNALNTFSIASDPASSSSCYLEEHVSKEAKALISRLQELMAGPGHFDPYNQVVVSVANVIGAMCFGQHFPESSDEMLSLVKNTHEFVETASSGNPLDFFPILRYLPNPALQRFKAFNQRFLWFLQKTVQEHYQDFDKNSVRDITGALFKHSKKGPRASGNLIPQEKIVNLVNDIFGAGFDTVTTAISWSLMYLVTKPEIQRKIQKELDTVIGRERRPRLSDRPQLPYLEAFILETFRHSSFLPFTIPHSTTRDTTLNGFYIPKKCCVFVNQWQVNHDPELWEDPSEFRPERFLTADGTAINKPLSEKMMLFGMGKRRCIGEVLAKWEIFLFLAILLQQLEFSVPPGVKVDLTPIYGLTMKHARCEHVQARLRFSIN

CC(=O)O[C@H]1C[C@H]2CC[C@@H]3[C@@H](CC[C@]4(C)[C@H](OC(C)=O)[C@H]([N+]5(C)CCCCC5)C[C@@H]34)[C@]2(C)C[C@H]1[N+]1(C)CCCCC1
inactive: [1] | [2] > 20.6 µM

CCOC(=O)Oc1c(OC)cc(C(=O)O[C@H]2C[C@H]3CN4CCc5c([nH]c6cc(OC)ccc56)[C@@H]4C[C@H]3[C@@H](C(=O)OC)[C@@H]2OC)cc1OC
inactive: [3] | [2] > 20.6 µM | [4]
active: [5] 2.51 µM | [6] 2.51 µM | [7] 2.82 µM | [8] 2.56 µM

C=CCO[C@@H](Cn1ccnc1)c1ccc(Cl)cc1Cl
inactive: [1] | [2] > 20.6 µM

CC#C[C@@]1(O)CC[C@H]2[C@@H]3CCC4=CC(=O)CCC4=C3[C@H](c3ccc(N(C)C)cc3)C[C@]21C
active: [9] 3.98 µM
inactive: [1]

C[C@@H]1[C@H]2CC[C@@H]3[C@@H]4CC=C5C[C@@H](N(C)C)CC[C@]5(C)[C@@H]4CC[C@@]32CN1C
inactive: [1]

OCCOCCN1CCN([C@@H](c2ccccc2)c2ccc(Cl)cc2)CC1
inactive: [1]

CCN(CC)CCOC(=O)[C@@H](Cc1cccc2ccccc12)C[C@@H]1CCCO1
active: [8] 2.28 µM
inactive: [1] | [4] | [10] | [11] | [6] | [12] | [7] | [13]

Nc1nc(=S)c2ncn([C@H]3O[C@@H](CO)[C@@H](O)[C@@H]3O)c2[nH]1
inactive: [1] | [2] > 20.6 µM

CS(=O)(=O)Nc1cccc(-c2nc(Nc3ccc(F)cc3)c3ccccc3n2)c1
active: [14] 6.31 µM
inactive: [1] | [15] | [16] | [17]

CC(C)(C)NC[C@@H](O)COc1ccccc1C1CCCC1
inactive: [1]
active: [18] 2.51 µM | [5] 0.708 µM | [19] 3.55 µM | [10] 3.22 µM | [11] 4.55 µM | [6] 3.16 µM | [7] 1.41 µM | [13] 3.98 µM | [8] 0.572 µM

OCCN1CCN(CCC=C2c3ccccc3Sc3ccc(Cl)cc32)CC1
inactive: [1] | [2] > 20.6 µM | [15] | [4] | [20] | [10] | [12]
active: [5] 3.16 µM | [7] 4.47 µM | [8] 0.721 µM

CC1=CC(=O)C2=C(C)CC[C@@H]3[C@@H](OC(=O)[C@H]3C)[C@H]12
inactive: [1] | [2] > 20.6 µM

CN1CCCN=C1/C=C\c1cccs1
inactive: [1] | [2] > 20.6 µM

Cc1ccc(S(=O)(=O)NC(=O)NN2C[C@H]3CCC[C@@H]3C2)cc1
not listed: [2] | [3] | [9] | [14] | [15] | [16] | [17] | [18]
inactive: all other assays above

O[C@@](CCN1CCCC1)(c1ccccc1)C1CCCCC1
active: [5] 4.47 µM | [8] 0.455 µM
inactive: [1] | [2] > 20.6 µM | [4] | [20] | [6] | [12]

NC[C@@H]1O[C@H](O[C@@H]2[C@H](O[C@@H]3O[C@H](CO)[C@@H](O)[C@@H]3O)[C@@H](O)[C@@H](N)C[C@H]2N)[C@@H](N)[C@H](O)[C@@H]1O
inactive: [1] | [2] > 20.6 µM | [4] | [20] | [19] | [10] | [6] | [12] | [7] | [13] | [8]

CN1CCO[C@H](c2ccccc2)c2ccccc2C1
inactive: [1] | [20] | [5] | [11] | [6] | [12] | [7]
active: [8] 2.03 µM

Clc1ccc([C@H](Cn2ccnc2)OCc2c(Cl)cccc2Cl)c(Cl)c1
inactive: [1]
active: [5] 1.58 µM | [10] 6.42 µM | [11] 5.73 µM | [7] 1.58 µM | [13] 3.16 µM | [8] 2.03 µM

CN1CCC[C@@H](CC2c3ccccc3Sc3ccccc32)C1
inactive: [3] | [2] > 20.6 µM | [4] | [12]
active: [18] 0.316 µM | [5] 3.98 µM | [8] 1.44 µM

Cc1onc(-c2ccccc2Cl)c1C(=O)N[C@H]1C(=O)N2[C@H]1SC(C)(C)[C@H]2C(=O)O
inactive: [1] | [2] > 20.6 µM | [4] | [19] | [10] | [11] | [6] | [7] | [13] | [8]

CNCCC=C1c2ccccc2C=Cc2ccccc21
active: [18] 5.01 µM
inactive: [1] | [2] > 20.6 µM

CCN(CCCCOC(=O)c1ccc(OC)c(OC)c1)[C@@H](C)Cc1ccc(OC)cc1
inactive: [1] | [20] | [11] | [12]

CC(=O)N[C@H](CS)C(=O)O
inactive: [1] | [2] > 46 µM | [9] | [14] | [18] | [16] | [17]

c1ccc2c(c1)CCCc1cc(NCCN3CCOCC3)nnc1-2
inactive: [1] | [2] > 20.6 µM

CC(=O)/C(C)=N\O
7.38 µM (active) and > 46 µM (inactive): [2]
inactive: [1]
